Activity calls are given as the source filed them.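 Rule for the calls: active = relative FRET score above 0.01, or acceptor fluorescence over 30% below the sample-well median; inactive = the rest.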

Protein Rev (Human immunodeficiency virus type 1 group M subtype B (isolate WMJ22)), sequence (P05866 whole entry, looked up): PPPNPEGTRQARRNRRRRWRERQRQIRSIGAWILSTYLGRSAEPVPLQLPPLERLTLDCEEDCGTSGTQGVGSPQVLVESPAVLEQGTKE

The assay addresses Protein Rev (Human immunodeficiency virus type 1 group M subtype B (isolate WMJ22)) (UniProt P05866). Nature of the assay: disruptors of Rev peptide-RRE RNA complex – biochemical, FRET, acceptor and relative FRET calls, confirmation (AID 837).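 Note: relative FRET combines rise in Cy5 acceptor with fall in fluorescein donor.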 Conditions: Fl-Rev peptide / Cy5-RRE RNA FRET, 1536-well; at 8 µM.
For the compound `CC(=O)c1ccc(NC(=O)c2ccc3nc(-c4ccco4)c(-c4ccco4)nc3c2)cc1`, the outcome was inactive.

Take `Cc1cccc(N2C(N)=NC(N)=NC23CCCCC3)c1`: the result was inactive.

Regarding `Cc1ccc(S(=O)(=O)c2c(COC(=O)c3ccc(Cl)cc3)c(-c3ccccc3)nn2C)cc1`, the compound was classed as inactive.

`O=[N+]([O-])c1ccc2nc(-c3ccc(Cl)cc3)n(OCc3ccccc3)c2c1`: the result was inactive.

For `CCCCCCC1CC(CSC(=N)N)OC1=O` (stereo not given), the compound was called inactive.

For the compound `CCOc1cc(-c2ccc(N)c(OCC)c2)ccc1N`, the outcome is “active; fluoresces like the donor”.

`O=C(Nc1nccs1)c1ccc(-c2ccccc2Cl)o1`: the outcome was inactive.

Turning to `CCN(CC)CCCOc1ccc(C)cc1Br`, the outcome was inactive.

On to `CCCCNCCCOc1cccc(Cl)c1Cl`, for which the compound was called inactive.

`CCN(CC)CCn1c(=N)n(CCOc2ccccc2)c2ccccc21`: the outcome was inactive.

Consider `CC(C)(C)CC(C)(C)NCC(O)COc1c(F)cc(Br)cc1F` (stereo not given), for which the call was inactive.

In the case of `CCCCN1C(=O)Cc2c1nc(N)c1c(N)nc(N(CCC)CCC)c(C#N)c21`, the compound was called inactive.

Take `Nc1[nH]c(=S)[nH]c(=O)c1-c1ccccc1`: the compound was classed as inactive.

On to `Nc1cccc2nc3ccccc3cc12`, for which the compound was called inactive.

For `Cc1ccc(C(=O)NNC(=O)CSc2nnc3c(n2)[nH]c2ccc(F)cc23)cc1`, the outcome was “active; quenches the donor”.

Turning to `COc1cc2[nH]c(=O)c(C(=O)NCCCN3CCCCC3)c(O)c2cc1OC`, the result was inactive.

Consider `COc1cccc(-c2cc(C(F)(F)F)nc(N3CCC(C)CC3)n2)c1`, for which the call was inactive.

Regarding `CCCCCCCCOc1ccc(C2OC34CCCCC3C(C#N)(C#N)C2(C#N)C(=N)O4)cc1` (stereo not given), the call was inactive.

Take `Cc1occc1C(=O)Nc1sc2c(c1C(N)=O)CCC(C(C)(C)C)C2` (stereo not given): the result was inactive.

As to `N=c1c2c(n(Cc3ccc(F)cc3)c3c1CCC3)CCC2`, the result was inactive.

On to `Cn1nc(SCC(=O)O)sc1=S`, for which the compound was classed as inactive.

With `CCN(CC)CCOc1cc2c(nn1)Oc1ccccc1N2C`, the outcome was inactive.

`CC(C)c1ccc(CNCc2ccccc2)cc1`: the compound was called inactive.

With `CN1/C(=C\C=Nc2ccc3ccccc3c2)C(C)(C)c2ccccc21`, the compound was called inactive.

Consider `C1=C2C[N+]3(CCCC3)CC2Cc2ccc3ccccc3c21` (stereo not given), for which the compound was classed as inactive.

With `NCCCC(=O)N1c2ccccc2Sc2ccccc21`, the outcome was active.

On to `COc1ccc(C2N=C(N)N=C(N)N2c2ccc(C)cc2)cc1` (stereo not given), for which the call was active.

With `COc1ccc2c3c(cccc13)NN=C2C`, the compound was classed as inactive.

Regarding `Cc1nc(Nc2ccncc2)c2oc3ccccc3c2n1`, the result was active.

As to `CC(=Nc1ccc(C)cc1)c1sc2ccccc2c1O`, the call was inactive.

Turning to `CN(CC(O)COc1ccc(OCC(O)CN(C)C2CCCCC2)cc1)C1CCCCC1` (stereo not given), the compound was called inactive.

For `CC1CC(C)CN(Cc2nc(N)nc(Nc3ccccc3)n2)C1` (stereo not given), the result was inactive.

Turning to `Cc1ccc(C(=O)/C=C/c2ccccc2)o1`, the call was inactive.

With `CCOC(=O)c1c(C)n(C)c2ccc(O)c(CN(C)C)c12`, the compound was classed as active.

For the compound `COc1ccc2nc(NC(=O)c3ccc(Br)s3)sc2c1`, the compound was called inactive.

With `CCOC(=O)[C@@H]1CCNC[C@@H]1c1ccccc1`, the outcome was inactive.

As for `Cc1ccc2nc(NC(=O)c3ccc(Cl)s3)sc2c1`, the compound was classed as inactive.

On to `Cc1ccc(C2C3=C(NCCN=C3c3ccccc3)C(=O)N2c2ccccc2)cc1` (stereo not given), for which the result was inactive.

As for `CCN(CC)CCCNC(=O)c1cc(-c2ccc(Cl)cc2)on1`, the compound was classed as inactive.

Consider `CCCN1C2=NCCN2c2cc(C)c(C)cc21`, for which the compound was called inactive.
